# Inconclusive results are not listed. The source made the active and inactive calls. How the source made its calls: active means hit-call score of the fitted dose curve at least 0.9, where 1 is the maximum; inconclusive means response in the unintended direction; inactive means score below 0.9.
# Assays:
# [1] = biological target: rat Adrenergic Receptor, Alpha 2 (Adra2), Non-selective Binding, Adra2a (gene 25083) (UniProt P22909); test: NVS_GPCR_rAdra2_NonSelective: NovaScreen (NVS) G Protein-Coupled Receptor Assay for rat Adrenergic Receptor, Alpha 2 (Adra2), Non-selective Binding (AID 2283299)
# How it was run: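 Rat cortical membranes, radioligand competitive displacement read by filter-based scintillation counting 1.25 hours after dosing. Primary screen in duplicate at 25 uM; actives followed up in concentration series.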
# [2] = biological target: rat Corticotropin Releasing Factor Receptor (CRF), Crhr1 (gene 58959) (UniProt P35353); test: NVS_GPCR_rCRF: NovaScreen (NVS) G Protein-Coupled Receptor Assay for rat Corticotropin Releasing Factor Receptor (CRF) (AID 2283300)
# How it was run: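 Rat cortical membranes used as receptor source in a radioligand competitive displacement binding assay; scintillation read 2 h after dosing. Primary screen run in duplicate at 25 uM; loss of signal versus DMSO baseline indicates binding.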
# [3] = biological target: rat Gamma-Aminobutyric Acid Type B Receptor (GABBR), Gabbr1 (gene 81657) (UniProt Q9Z0U4); test: NVS_GPCR_rGABBR: NovaScreen (NVS) G Protein-Coupled Receptor Assay for rat Gamma-Aminobutyric Acid Type B Receptor (GABBR) (AID 2283301)
# How it was run: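 Radioligand displacement on rat cortical membranes, 1 h, filter-based scintillation counting. Primary screen at 25 uM in duplicate; compounds passing threshold re-tested in concentration-response up to 50 uM; loss of binding fitted against DMSO.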
# [4] = biological target: rat Glutamate, NMDA Agonist Site (GluNMDA), Grin1 (gene 24408) (UniProt P35439); test: NVS_LGIC_rGluNMDA_Agonist: NovaScreen (NVS) Ligand-Gated Ion Channel Assay for rat Glutamate, NMDA Agonist Site (GluNMDA) (AID 2283327)
# How it was run: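 Rat forebrain membranes, radioligand binding in the agonist-site protocol; 1 h after dosing; filter-based scintillation counting. Single-concentration duplicate screen at 25 uM, then concentration-response up to 50 uM for actives; gain-of-signal vs DMSO.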
# [5] = biological target: bovine Gamma-Aminobutyric Acid Type A Receptor BDZ, alpha 1 site (GABARa1), GABRA1 (gene 780973) (UniProt P08219); test: NVS_LGIC_bGABARa1: NovaScreen (NVS) Ligand-Gated Ion Channel Assay for bovine Gamma-Aminobutyric Acid Type A Receptor BDZ, alpha 1 site (GABARa1) (AID 2283321)
# How it was run: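 Radioligand competition binding on bovine cortical membranes, 0.75 h, filter-based scintillation counting. Primary single concentration 25 uM in duplicate; actives rerun in concentration-response to 50 uM max. Loss of signal fitted versus DMSO.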
# Adra2b (gene 24174) = Adra2b (gene 24174) (UniProt P19328); test: NVS_GPCR_rmAdra2B: NovaScreen (NVS) G Protein-Coupled Receptor Assay for hybird cells Adrenergic, Alpha 2B Receptor (Adra2B) (AID 2283306)
# How it was run: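 Radioligand filter-binding assay on membrane proteins from neuroglioma/blastoma hybrid cells (rodent), 1 h after dosing; scintillation counting, loss of signal vs DMSO. Primary screen in duplicate at 25 uM, actives then run in concentration series.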
# [6] = biological target: rat Neurotensin Receptor (NTS), Ntsr1 (gene 366274) (UniProt P20789); test: NVS_GPCR_rNTS: NovaScreen (NVS) G Protein-Coupled Receptor Assay for rat Neurotensin Receptor (NTS) (AID 2283308)
# How it was run: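 Rat forebrain membranes; radioligand binding with competitive displacement, read by filter-based scintillation counting 1 h after dosing. Primary screen in duplicate at 25 uM; actives (e.g., 30% inhibition) rerun in concentration-response up to 50 uM, loss-of-signal versus DMSO.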
# [7] = biological target: rat Opioid Receptor, Non-selective Sodium (Na+) Binding, Oprm1 (gene 25601) (UniProt P33535); test: NVS_GPCR_rOpiate_NonSelectiveNa: NovaScreen (NVS) G Protein-Coupled Receptor Assay for rat Opioid Receptor, Non-selective Sodium (Na+) Binding (AID 2283311)
# How it was run: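 Rat forebrain membranes, radioligand displacement with filter scintillation counting, 1.5 h incubation. Screened in duplicate at 25 µM; hits then run in concentration-response up to 50 µM; loss of binding fitted versus DMSO.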
# [8] = biological target: bovine Gamma-Aminobutyric Acid Type A Receptor BDZ, alpha 5 site (GABARa5), GABRA5 (gene 523515) (UniProt Q08E50); test: NVS_LGIC_bGABARa5: NovaScreen (NVS) Ligand-Gated Ion Channel Assay for bovine Gamma-Aminobutyric Acid Type A Receptor BDZ, alpha 5 site (GABARa5) (AID 2283323)
# How it was run: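 Radioligand competitive displacement binding on bovine hippocampal membranes, read 1 hr after dosing by filter-based scintillation counting. Primary screen at 25 uM in duplicate; actives (e.g. ≥30% inhibition) then run in concentration-response up to 50 uM.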
# [9] = biological target: Voltage-dependent N-type calcium channel subunit alpha-1B (Rattus norvegicus) (UniProt Q02294); test: NVS_IC_rCaChN: NovaScreen (NVS) Ion Channel Assay for rat Calcium Channel, Type N (CaChN) (AID 2283317)
# NCBI gene 24521 = test: NVS_IC_rKATPCh: NovaScreen (NVS) Ion Channel Assay for rat Potassium Channel, ATP-Sensitive (KATPCh) (AID 2283319)
# How it was run: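 Rat cortical membranes; radioligand binding at ATP-sensitive K channel site, filter-based scintillation counting 2 h after dosing. Single-point duplicate screen at 25 uM, hits rerun in concentration-response up to 50 uM; loss of signal versus DMSO.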
# [10] = biological target: rat Oxytocin Receptor (OXT), Oxtr (gene 25342) (UniProt P70536); test: NVS_GPCR_rOXT: NovaScreen (NVS) G Protein-Coupled Receptor Assay for rat Oxytocin Receptor (OXT) (AID 2283330)
# How it was run: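 Radioligand displacement on rat uterine membranes, 1 h incubation, filter-based scintillation counting. Chemicals were screened in duplicate at 25 uM, and those passing threshold were retested in concentration-response up to 50 uM. Loss of binding was fitted versus DMSO.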
# [11] = biological target: human Serotonin, 5-Hydroxytryptamine Receptor 3 (5HT3), HTR3A (gene 3359) (UniProt P46098); test: NVS_LGIC_h5HT3: NovaScreen (NVS) Ligand-Gated Ion Channel Assay for human Serotonin, 5-Hydroxytryptamine Receptor 3 (5HT3) (AID 2283325)
# How it was run: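 Radioligand displacement binding to human 5-HT3 from HEK293 membranes, read by filter-based scintillation counting after 1 h. Screen at 25 uM in duplicate; chemicals passing threshold were retested in concentration-response up to 50 uM.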
# [12] = biological target: human Constitutive Androstane Receptor (CAR), NR1I3 (gene 9970) (UniProt Q14994); test: NVS_NR_hCAR_Agonist: NovaScreen (NVS) Nuclear Receptor Binding Assay for human Constitutive Androstane Receptor Agonism (CAR) (AID 2283328)
# How it was run: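 Cell-free TR-FRET binding readout with extracted human CAR protein, read 1 h after dosing. Gain of signal fitted against DMSO baseline. Single-concentration duplicates at 25 uM, then concentration-response up to 50 uM for actives.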
# [13] = biological target: human Androgen Receptor (AR), AR (gene 367) (UniProt P10275); test: NVS_NR_hAR: NovaScreen (NVS) Nuclear Receptor Binding Assay for human Androgen Receptor (AR) (AID 2283332)
# How it was run: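 LnCAP cell-free extract; radioligand displacement read by scintillation counting after 20 h. Primary screen single concentration 25 uM in duplicate, actives then run as concentration series; loss-of-signal fitted relative to DMSO baseline.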
# Chain of rat Adrenergic Receptor, Alpha 2 (Adra2), Non-selective Binding, Adra2a (gene 25083) (P22909 whole entry, looked up): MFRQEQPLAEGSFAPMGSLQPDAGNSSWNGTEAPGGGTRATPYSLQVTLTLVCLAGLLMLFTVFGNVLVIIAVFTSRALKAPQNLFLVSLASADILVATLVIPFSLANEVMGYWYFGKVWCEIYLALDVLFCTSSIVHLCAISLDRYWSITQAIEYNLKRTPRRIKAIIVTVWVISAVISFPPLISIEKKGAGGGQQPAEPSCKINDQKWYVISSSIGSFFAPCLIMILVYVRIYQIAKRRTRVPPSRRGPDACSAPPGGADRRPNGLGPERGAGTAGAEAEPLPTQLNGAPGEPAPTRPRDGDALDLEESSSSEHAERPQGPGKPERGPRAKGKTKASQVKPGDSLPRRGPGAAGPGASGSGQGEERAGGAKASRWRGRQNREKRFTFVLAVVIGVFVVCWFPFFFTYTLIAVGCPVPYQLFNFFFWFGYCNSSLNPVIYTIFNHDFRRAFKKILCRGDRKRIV
# Chain of human Androgen Receptor (AR), AR (gene 367) (P10275 whole entry, looked up): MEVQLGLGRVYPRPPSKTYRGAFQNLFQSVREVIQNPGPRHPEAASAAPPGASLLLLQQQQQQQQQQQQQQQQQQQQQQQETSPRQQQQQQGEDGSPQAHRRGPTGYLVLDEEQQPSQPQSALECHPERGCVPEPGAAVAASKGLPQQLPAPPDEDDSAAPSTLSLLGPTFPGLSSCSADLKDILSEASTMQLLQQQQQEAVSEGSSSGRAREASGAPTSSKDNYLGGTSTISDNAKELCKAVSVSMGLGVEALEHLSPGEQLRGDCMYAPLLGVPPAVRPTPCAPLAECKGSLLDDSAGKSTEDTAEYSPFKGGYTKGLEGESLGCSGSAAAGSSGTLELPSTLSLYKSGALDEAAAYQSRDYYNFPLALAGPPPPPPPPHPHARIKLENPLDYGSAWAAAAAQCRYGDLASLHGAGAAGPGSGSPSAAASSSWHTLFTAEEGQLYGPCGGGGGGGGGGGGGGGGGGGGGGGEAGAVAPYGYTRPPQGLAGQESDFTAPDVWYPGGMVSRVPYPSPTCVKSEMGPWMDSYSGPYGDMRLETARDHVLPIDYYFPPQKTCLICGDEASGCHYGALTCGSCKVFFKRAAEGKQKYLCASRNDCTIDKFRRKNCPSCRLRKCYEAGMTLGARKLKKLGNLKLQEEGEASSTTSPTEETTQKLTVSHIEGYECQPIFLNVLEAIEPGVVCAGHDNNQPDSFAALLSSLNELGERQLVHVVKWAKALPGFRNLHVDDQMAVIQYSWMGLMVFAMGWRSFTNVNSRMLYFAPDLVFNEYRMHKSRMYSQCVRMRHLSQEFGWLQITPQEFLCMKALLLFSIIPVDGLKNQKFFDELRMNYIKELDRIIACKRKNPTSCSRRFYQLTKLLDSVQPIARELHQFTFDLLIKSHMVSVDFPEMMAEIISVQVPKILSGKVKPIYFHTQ
# Chain of bovine Gamma-Aminobutyric Acid Type A Receptor BDZ, alpha 1 site (GABARa1), GABRA1 (gene 780973) (P08219 whole entry, looked up): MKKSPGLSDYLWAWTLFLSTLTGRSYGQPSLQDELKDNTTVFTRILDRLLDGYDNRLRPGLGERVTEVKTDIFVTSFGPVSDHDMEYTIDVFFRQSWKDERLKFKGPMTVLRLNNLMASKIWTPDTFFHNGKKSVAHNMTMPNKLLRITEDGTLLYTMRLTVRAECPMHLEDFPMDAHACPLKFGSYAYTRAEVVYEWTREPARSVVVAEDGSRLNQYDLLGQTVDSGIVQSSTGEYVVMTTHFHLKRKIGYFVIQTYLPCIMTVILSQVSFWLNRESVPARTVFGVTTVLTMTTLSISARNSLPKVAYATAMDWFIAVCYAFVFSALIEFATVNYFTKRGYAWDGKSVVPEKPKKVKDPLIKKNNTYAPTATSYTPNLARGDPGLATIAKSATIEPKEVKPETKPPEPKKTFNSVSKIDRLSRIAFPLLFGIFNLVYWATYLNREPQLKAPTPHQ
# Chain of rat Oxytocin Receptor (OXT), Oxtr (gene 25342) (P70536 whole entry, looked up): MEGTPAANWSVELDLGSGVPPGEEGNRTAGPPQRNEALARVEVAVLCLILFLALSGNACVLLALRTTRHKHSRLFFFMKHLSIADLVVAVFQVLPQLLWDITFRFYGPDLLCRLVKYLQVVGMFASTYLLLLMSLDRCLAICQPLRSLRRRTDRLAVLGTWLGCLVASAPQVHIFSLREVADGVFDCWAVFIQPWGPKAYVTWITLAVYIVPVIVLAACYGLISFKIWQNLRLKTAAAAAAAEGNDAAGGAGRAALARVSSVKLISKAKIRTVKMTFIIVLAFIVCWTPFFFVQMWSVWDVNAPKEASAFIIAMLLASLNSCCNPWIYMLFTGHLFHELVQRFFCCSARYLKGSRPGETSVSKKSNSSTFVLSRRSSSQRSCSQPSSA
# Chain of bovine Gamma-Aminobutyric Acid Type A Receptor BDZ, alpha 5 site (GABARa5), GABRA5 (gene 523515) (Q08E50 whole entry, looked up): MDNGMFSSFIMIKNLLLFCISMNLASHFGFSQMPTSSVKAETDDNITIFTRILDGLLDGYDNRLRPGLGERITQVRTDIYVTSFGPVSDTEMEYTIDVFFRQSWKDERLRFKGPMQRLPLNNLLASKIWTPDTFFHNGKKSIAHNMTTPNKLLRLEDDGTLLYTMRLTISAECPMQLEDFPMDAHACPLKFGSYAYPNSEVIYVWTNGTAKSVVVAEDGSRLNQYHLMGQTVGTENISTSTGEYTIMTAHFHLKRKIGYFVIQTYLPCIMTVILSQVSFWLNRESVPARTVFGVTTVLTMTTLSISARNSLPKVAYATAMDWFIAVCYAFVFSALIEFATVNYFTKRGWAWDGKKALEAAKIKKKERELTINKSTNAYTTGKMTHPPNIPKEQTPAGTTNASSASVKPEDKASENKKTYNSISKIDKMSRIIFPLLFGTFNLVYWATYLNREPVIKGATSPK
# Chain of rat Gamma-Aminobutyric Acid Type B Receptor (GABBR), Gabbr1 (gene 81657) (Q9Z0U4 whole entry, looked up): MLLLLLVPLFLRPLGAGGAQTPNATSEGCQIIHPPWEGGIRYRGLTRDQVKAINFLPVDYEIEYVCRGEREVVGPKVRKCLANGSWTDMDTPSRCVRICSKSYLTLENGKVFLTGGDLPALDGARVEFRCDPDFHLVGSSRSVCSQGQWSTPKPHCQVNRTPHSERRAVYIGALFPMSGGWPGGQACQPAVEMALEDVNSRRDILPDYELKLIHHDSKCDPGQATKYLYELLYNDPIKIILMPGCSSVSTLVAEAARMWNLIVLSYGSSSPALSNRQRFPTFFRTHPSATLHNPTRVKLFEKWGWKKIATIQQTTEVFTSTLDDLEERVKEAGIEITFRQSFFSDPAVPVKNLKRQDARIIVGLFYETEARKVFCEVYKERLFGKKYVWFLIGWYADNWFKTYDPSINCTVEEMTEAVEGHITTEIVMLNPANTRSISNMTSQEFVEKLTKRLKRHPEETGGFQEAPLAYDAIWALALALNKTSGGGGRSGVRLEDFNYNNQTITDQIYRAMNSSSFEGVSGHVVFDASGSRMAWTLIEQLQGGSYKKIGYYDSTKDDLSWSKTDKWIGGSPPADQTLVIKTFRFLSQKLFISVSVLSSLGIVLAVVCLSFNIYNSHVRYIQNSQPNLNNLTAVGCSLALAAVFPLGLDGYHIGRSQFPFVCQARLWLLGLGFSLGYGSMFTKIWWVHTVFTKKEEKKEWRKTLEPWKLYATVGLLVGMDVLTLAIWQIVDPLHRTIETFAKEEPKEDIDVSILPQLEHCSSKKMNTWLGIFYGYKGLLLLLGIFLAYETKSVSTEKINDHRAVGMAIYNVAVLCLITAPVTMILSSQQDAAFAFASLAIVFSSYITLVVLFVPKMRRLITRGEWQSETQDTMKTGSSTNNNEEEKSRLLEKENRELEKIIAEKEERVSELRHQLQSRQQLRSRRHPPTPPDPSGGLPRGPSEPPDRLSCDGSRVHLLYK
# Chain of rat Corticotropin Releasing Factor Receptor (CRF), Crhr1 (gene 58959) (P35353 whole entry, looked up): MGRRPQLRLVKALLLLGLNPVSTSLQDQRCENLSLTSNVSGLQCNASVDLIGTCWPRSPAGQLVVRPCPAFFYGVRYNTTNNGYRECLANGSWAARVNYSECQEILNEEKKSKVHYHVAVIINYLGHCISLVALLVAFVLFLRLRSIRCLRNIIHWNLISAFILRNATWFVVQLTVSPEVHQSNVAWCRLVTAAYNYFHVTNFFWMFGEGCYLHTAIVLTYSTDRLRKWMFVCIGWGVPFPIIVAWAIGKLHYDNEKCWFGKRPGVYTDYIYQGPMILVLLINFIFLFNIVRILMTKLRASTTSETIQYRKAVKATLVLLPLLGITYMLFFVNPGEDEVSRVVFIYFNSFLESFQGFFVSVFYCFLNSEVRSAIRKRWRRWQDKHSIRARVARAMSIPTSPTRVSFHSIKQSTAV
# Chain of rat Neurotensin Receptor (NTS), Ntsr1 (gene 366274) (P20789 whole entry, looked up): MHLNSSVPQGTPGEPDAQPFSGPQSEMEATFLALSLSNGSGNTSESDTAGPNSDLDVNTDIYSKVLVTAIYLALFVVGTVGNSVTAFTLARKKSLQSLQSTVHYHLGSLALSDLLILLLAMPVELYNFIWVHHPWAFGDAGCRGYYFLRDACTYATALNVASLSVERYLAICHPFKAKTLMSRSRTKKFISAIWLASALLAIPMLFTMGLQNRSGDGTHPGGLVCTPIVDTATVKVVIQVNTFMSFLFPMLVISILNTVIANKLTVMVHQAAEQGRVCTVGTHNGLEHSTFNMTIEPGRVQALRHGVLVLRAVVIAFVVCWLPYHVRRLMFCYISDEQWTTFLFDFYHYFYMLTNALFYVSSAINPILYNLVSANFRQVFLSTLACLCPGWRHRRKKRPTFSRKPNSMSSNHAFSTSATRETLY
# Chain of human Serotonin, 5-Hydroxytryptamine Receptor 3 (5HT3), HTR3A (gene 3359) (P46098 whole entry, looked up): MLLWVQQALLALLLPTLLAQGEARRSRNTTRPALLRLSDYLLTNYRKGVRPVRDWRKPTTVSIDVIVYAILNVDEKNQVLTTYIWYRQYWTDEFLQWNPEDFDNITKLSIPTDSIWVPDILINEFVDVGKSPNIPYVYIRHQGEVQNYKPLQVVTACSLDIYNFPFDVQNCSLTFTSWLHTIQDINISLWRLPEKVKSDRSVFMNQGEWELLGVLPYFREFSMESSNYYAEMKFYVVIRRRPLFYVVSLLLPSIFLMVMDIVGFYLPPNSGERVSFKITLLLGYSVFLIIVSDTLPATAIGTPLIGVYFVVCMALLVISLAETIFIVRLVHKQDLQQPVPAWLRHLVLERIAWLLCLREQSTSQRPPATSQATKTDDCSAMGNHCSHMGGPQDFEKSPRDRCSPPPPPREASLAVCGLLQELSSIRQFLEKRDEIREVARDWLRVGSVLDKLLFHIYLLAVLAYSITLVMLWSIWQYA
structure (smiles),measurement,setting,value
CC(C)Nc1ccc(Nc2ccccc2)cc1,AC50,[1],25 µM (active)
CCCCC(CC)COP(=O)(Oc1ccccc1)Oc1ccccc1 (stereo unspecified),outcome,[1],inactive
CC(Cc1ccc(OCC(=O)O)cc1)NCC(O)c1csc(C(F)(F)F)n1 (stereo unspecified),outcome,[2],inactive
same,outcome,[3],inactive
same,outcome,[4],inactive
CCC1(c2ccccc2)C(=O)N=C(O)NC1=O (stereo unspecified),outcome,[3],inactive
same,outcome,[5],inactive
O=P(Oc1ccccc1)(Oc1ccccc1)Oc1ccccc1,outcome,Adra2b (gene 24174),inactive
CCCCN(CCCC)SN(C)C(=O)Oc1cccc2c1OC(C)(C)C2,outcome,[6],inactive
Nc1cc2c3c(c1)C(c1ccccc1)=N[C@@H](NC(=O)c1cccnc1)C(=O)N3CC2,outcome,[7],inactive
same,outcome,[5],inactive
same,outcome,[8],inactive
ClC1=C(Cl)C2(Cl)C3C(Cl)C(Cl)CC3C1(Cl)C2(Cl)Cl (stereo unspecified),outcome,[9],inactive
OCC1CO1 (stereo unspecified),outcome,NCBI gene 24521,inactive
CSC(C)(C)C=NO,outcome,[8],inactive
same,outcome,[10],inactive
Nc1ccc(Cl)cc1,outcome,[11],inactive
c1ccc2c(c1)Nc1ccccc1S2,outcome,[12],inactive
O=P1(N(CCCl)CCCl)NCCCO1 (stereo unspecified),outcome,[10],inactive
O=P(OCC(Br)CBr)(OCC(Br)CBr)OCC(Br)CBr (stereo unspecified),AC50,[13],6.63 µM (active)
CCCCCCCc1ccc(O)cc1,outcome,[13],inactive

# From PubChem BioAssay (EPA / NIEHS)
